# Measured values published in PubChem BioAssay AID686979 (National Center for Advancing Translational Sciences (NCATS), 2013).
# Among all 420,000 compounds or so, about 50,000 (12%) were called active. Where a call stands in place of a potency, no number is given. About 26% were inconclusive and are not listed. Calls follow the shape of the dose curve; as a rule, active = well fitted inhibition curve with a large enough effect; inconclusive = small, poorly fitted or top-dose-only effect; inactive = flat fitted curve, though single readings scatter. This excerpt belongs to a sample that is enriched for actives.
# Assay: qHTS for Inhibitors of human tyrosyl-DNA phosphodiesterase 1 (TDP1): qHTS in cells in presence of CPT; also: nearly all actives have a fitted effect of over 55% in size
# Conditions: chicken DT40 Tdp1-/-;hTDP1 cells + 20 nM CPT, ATP luminescence, 48 h; series mostly up to 46.2 µM
# Summary of the method: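 Chicken DT40 Tdp1-/- cells complemented with human TDP1, 400 cells/well, exposed to compounds plus 20 nM camptothecin for at least 48 h at 37 C; viability read as ATP content by CellTiter-Glo luminescence.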
# Potency is read from the fitted curve at half-maximal effect.
SMILES,Potency,"activity change, negative = growth inhibition"
CCOc1ccc(C(=O)NC(=S)Nc2ccc(N3CCOCC3)c(Cl)c2)cc1[N+](=O)[O-],0.146 µM (active),
Cc1ccc(NS(=O)(=O)c2cn(C)c(=O)n(C)c2=O)c(C)c1,inactive,
CCOC(=O)C1CCN(C(=O)c2ccc3c(=O)n4nc(Nc5ccccc5CC)sc4nc3c2)CC1,13 µM (active),
O=C(CSc1nnc(Nc2ccccc2F)s1)NC1CCCC1,inactive,
COc1ccc(-c2onc(C)c2C)cc1S(=O)(=O)NCCc1ccccc1,20.6 µM (active),
O=C(NCCS(=O)(=O)NCc1ccc(Cl)cc1)c1ccccc1,inactive,
Cc1c(NC(=O)Nc2cccc([N+](=O)[O-])c2)c(=O)n(-c2ccccc2)n1C,inactive,
CC1CCN(c2ccc([N+](=O)[O-])cc2C(N)=O)CC1,inactive,
COc1ccc2oc(N)nc2c1,inactive,
CCc1nnc(NC(=O)CCCSc2nc3ccccc3[nH]2)s1,inactive,
CN(C)c1ccc(/C=N/N(Cc2ccccc2)c2ccccc2)cc1,inactive,
Cc1cccc(NC(=O)N2CCN(C)c3ncccc32)c1C,inactive,
COc1ccc(NC(=O)NNC(=O)COc2cc(C)c(Cl)c(C)c2)c(OC)c1,inactive,
COc1ccc(CN(C)CCn2cc(C(=O)N3CCSCC3)nn2)cc1C,inactive,
CCCNC(=O)C(=O)Nc1cc2c3c(c1)CCC(=O)N3CCC2,inactive,
Cc1cc2nc3n(c2cc1C)CC1CC(C(=O)NCCC(C)C)N(C)C31 (stereo unspecified),inactive,
O=C(O)C1CCN1C1CCCCC1 (stereo unspecified),inactive,
O=C(CSc1oc(-c2ccccc2)nc1S(=O)(=O)c1ccc(Br)cc1)NC1CCCCC1,inactive,
CCOc1ccccc1CNS(=O)(=O)c1cc(-c2cc(C)no2)ccc1C,inactive,
C=CCn1c(SCC(=O)Nc2nc3ccccc3s2)nnc1-c1ccccc1O,inactive,
COc1cccc(OC)c1C(=O)Nc1sc2c(c1C(N)=O)CCCC2,inactive,
CCc1nc2ccc(C(=O)NC3CCN(Cc4ccccc4)CC3)cn2c1N(C)CCN1CCOCC1,inactive,
COc1ccc(CNc2ncncc2-c2ccccc2C)c(OC)c1,inactive,
NC(=O)C[n+]1cccc(C(N)=O)c1,inactive,
CCOCCCn1c(SCC(=O)Nc2cc(OC)ccc2OC)nc2ccccc2c1=O,13 µM (active),
COc1ccc(CNC(=O)CSc2n[nH]c(N)n2)cc1OC,inactive,

SMILES,Potency,"activity change, negative = growth inhibition"
CC(NCC(=O)Nc1ccccc1C(=O)NC1CC1)c1ccccc1Cl (stereo unspecified),inactive,
O=C(O)CCC(=O)Nc1ccc(OCC2CCCO2)cc1 (stereo unspecified),inactive,
CCOC(=O)c1nnn(-c2nonc2-n2cccc2)c1CN1CCC(C(=O)OCC)CC1,18.4 µM (active),
CCOC(OCC)c1ccc(/C=C\c2nccc(N)n2)cc1,inactive,
CN(CC(=O)NCCc1ccc(S(N)(=O)=O)cc1)CC(=O)Nc1ccc(Cl)cc1,inactive,
CC(=O)N1CCN(Cc2cc(=O)oc3cc(C)ccc23)CC1,inactive,
CCc1nnc(NC(=O)C2CCCN2S(=O)(=O)c2ccccc2)s1 (stereo unspecified),inactive,
CCOc1ccccc1NC(=O)Cc1cccs1,inactive,
CS(=O)(=O)N1CCN=C1SCc1ccc(F)cc1,inactive,
O=C(NC(Cc1ccccc1)C(=O)O)/C(=C\c1ccccc1)NC(=O)c1ccco1 (stereo unspecified),inactive,
CN(Cc1ccccc1Cl)C(=O)C1CCC(=O)N(CCc2cccc(F)c2)C1 (stereo unspecified),inactive,
Cc1cccc(NC(=O)NC(=S)NC(=O)c2ccccc2)c1,8.2 µM (active),
COc1ccc(OC)c(-c2csc(-c3c(N)c(C(=O)c4ccccc4)n4ccccc34)n2)c1,inactive,
COc1ccc(CCN2CC(C(=O)OCC(=O)NCc3ccccc3Cl)CC2=O)cc1OC (stereo unspecified),inactive,
O=C(CCc1ccccc1)NCc1cccnc1,inactive,
O=S(=O)(c1ccc(Br)cc1)c1nc(-c2ccccc2)oc1N1CCOCC1,inactive,
O=[N+]([O-])c1cc(S(=O)(=O)CCCN2CCOCC2)ccc1F,20.6 µM (active),
O=C(Cc1ccsc1)N1CCN(S(=O)(=O)c2cc(C(F)(F)F)cc(C(F)(F)F)c2)CC1,inactive,
CCOC(=O)c1sc(NC(=O)CSc2nnc(-c3ccco3)o2)c(C(=O)OCC)c1C,inactive,
Cc1c(C(=O)NCC2CCCN(C)C2)cnn1-c1nccc(-c2ccco2)n1 (stereo unspecified),inactive,
CCC(c1nc2ccccc2[nH]1)n1c(=O)c(-c2cccs2)nc2ccccc21 (stereo unspecified),18.4 µM (active),
COc1ccc(/C=C(/NC(=O)c2ccccc2)C(=O)Nc2cccc(C(=O)O)c2)cc1,inactive,
CCOC(=O)C1=C(NC(=S)NC(=O)c2ccccc2)c2ccccc2CC1(C)C,inactive,
N#CC(Cc1cc2ccccc2n1S(=O)(=O)c1ccccc1)OCc1ccccc1 (stereo unspecified),inactive,
COCC(=O)N1CCCC(C(=O)c2ccc(C(F)(F)F)cc2)C1 (stereo unspecified),inactive,
CC(C)CC(N=C1NC(C)(C)Cc2ccccc21)C(=O)O (stereo unspecified),inactive,

SMILES,Potency,"activity change, negative = growth inhibition"
CCCOc1ccccc1-c1nc(SCCC(=O)O)n[nH]1,inactive,
O=C(C[C@H]1C[C@H]2c3cc(NS(=O)(=O)c4ccc(F)cc4)ccc3O[C@H]2[C@H](CO)O1)NCc1cc(F)ccc1F,16.4 µM (active),
NC(=O)c1oc2ccccc2c1NC(=O)CS(=O)(=O)c1ccccc1,inactive,
CCOc1ccc2nc(Nc3nc4ccc(NC(C)=O)cc4s3)sc2c1,18.4 µM (active),
O=C(NNC(=O)C1CCC1)c1ccccc1,inactive,
COc1cc(N)c(Cl)cc1C(=O)OCC(=O)c1ccc2c(c1)NC(=O)CO2,inactive,
CC1CCN(c2ccc(C(=O)Nc3nnc(C4CC4)s3)cc2[N+](=O)[O-])CC1,inactive,
O=C(O)CCn1c(Cc2ccccc2)nc2ccccc21,inactive,
CCCCc1nn2c(=O)cc(COC(=O)c3ccccc3NC(=O)C(C)(C)C)nc2s1,inactive,
CCOC(=O)CN1C(=O)C(O)(CC(=O)c2ccccn2)c2ccccc21 (stereo unspecified),5.8 µM (active),
COc1cccc(CCNC(=O)COc2cccc3c2OC(C)(C)C3)c1,inactive,
CSc1ncc(Cl)c(C(=O)Nc2ccc(S(=O)(=O)N3CCCC(C)C3)cc2)n1 (stereo unspecified),8.2 µM (active),
CN(Cc1cc2cc(F)ccc2[nH]1)Cc1nc(-c2cnccn2)no1,inactive,
CC(C)Oc1ccc(CN2CCC2(C)C(=O)NCc2ccc(C(F)(F)F)cc2)cc1 (stereo unspecified),25.9 µM (active),
Cc1ccc(C(=O)Nc2cccc(-c3nc(CNC(=O)c4ccccc4-n4cccn4)c(C)o3)c2)s1,,-16.4% [at 9.04 µM] (inactive)
Cc1nn(-c2ccc(F)cc2)c(Cl)c1/C=C(/CCC(=O)O)c1nc2ccccc2s1,inactive,
CC(C)c1nc(CNC(=O)CC2C(=O)NCCN2Cc2cccc(F)c2F)cs1 (stereo unspecified),inactive,
CCC1CCC2(CC1)NC(=O)N(CC(=O)Nc1ccc(OC)cc1)C2=O (stereo unspecified),inactive,
COc1ccc(N=Cc2c(O)[nH]c3ccccc23)cc1OC,inactive,
Nc1nnnn1/N=C/c1cccc(Br)c1,inactive,
Cc1ccccc1Nc1nc(N)nc(CSc2nnc3ccccn23)n1,inactive,
CC(C)=CCN1CCN(Cc2ccc(Oc3ncccn3)cc2)CC1CCO (stereo unspecified),inactive,
CCOc1ccc(CNCCSc2nnnn2C)cc1,inactive,
COCCNC(=O)C(OC(=O)c1cccs1)c1ccc(F)cc1 (stereo unspecified),inactive,
Cc1ccc(CNC(=O)[C@@H](NC(=O)Cc2ccccc2)C(C)C)cc1,inactive,
CC(C)(C)C(=O)NC(NC(=S)Nc1ccc(S(N)(=O)=O)cc1)C(Cl)(Cl)Cl (stereo unspecified),inactive,

SMILES,Potency,"activity change, negative = growth inhibition"
Cc1ccc2oc(=O)c3cnn(CC(=O)N4CCN(c5cccc(Cl)c5)CC4)c3c2c1,inactive,
Cc1cc(C)c(S(=O)(=O)Nc2c(C)n(C)n(-c3ccccc3)c2=O)cc1[N+](=O)[O-],inactive,
CCc1ccc(NC(=O)CSc2nc3c([nH]c4ccccc43)c(=O)n2-c2cccc(OC)c2)cc1,inactive,
CCCCN(CC)C(=O)c1c[nH]c2ccc(S(=O)(=O)Nc3cccc(OC)c3)cc2c1=O,inactive,
CCCCN(C(=O)COc1ccc(NC(C)=O)cc1)C1CCS(=O)(=O)C1 (stereo unspecified),inactive,
CC(=O)c1ccc(S(=O)(=O)N2CCC(Oc3ccc(-n4cnnn4)cc3)CC2)cc1,inactive,
COc1cccc2c1cc1c(=O)n(CC(=O)N3CCN(c4cccc(Cl)c4)CC3)nc(C)n12,inactive,
CCCCNC(=O)N(O)C1N(/N=C/c2ccc(N(C)C)cc2)C(=S)SC1(C)C (stereo unspecified),inactive,
Cn1nnnc1SCc1cc(=O)[nH]c2ccccc12,inactive,
CS(=O)(=O)c1ccc(-c2nnn(CC(=O)Nc3ccc4c(c3)OCCO4)n2)cc1,inactive,
CCOC(=O)/C(=C\c1ccc([N+](=O)[O-])cc1)C(=O)c1cc(C(C)=O)c(Nc2ccccc2)s1,0.58 µM (active),
OCCNc1ncnc2oc(-c3ccco3)c(-c3ccco3)c12,12.6 µM (active),
COc1ccc(-c2nc(SCC(=O)N3CCCC3)n[nH]2)cc1,inactive,
CCCCCCCNC(=O)C1(CC2CC(c3cccc(Br)c3)=NO2)CCN(C(=O)c2cc(OCC)c(OCC)c(OCC)c2)CC1 (stereo unspecified),23.1 µM (active),
COc1ccc(NC(=O)CCn2ccnc2)c(OC)c1,inactive,
COCc1cc(C(C)=O)ccc1OC,inactive,
CCc1ccc(N2CC(C(=O)Nc3ccc(S(=O)(=O)Nc4nccs4)cc3)CC2=O)cc1 (stereo unspecified),inactive,
CC(C)OCCCNC(=O)c1ccc(C2SCC(=O)N2Cc2ccco2)cc1 (stereo unspecified),inactive,
CCc1cccc(C)c1NC(=O)COC(=O)CNC(=O)c1cccs1,inactive,
CC(=O)c1c(C)[nH]c(C(=O)OCC(=O)Nc2c(C)cccc2C)c1C,20.6 µM (active),
COc1ccccc1/C=N/N1CCN(Cc2ccccc2Cl)CC1,inactive,
Cc1cccc(-n2ccnc2SCC(=O)Nc2cccc3ccccc23)c1C,23.1 µM (active),
Cc1nn(C(=O)c2c(F)cccc2F)c(C)c1S(=O)(=O)N1CCOCC1,inactive,
